Hits are enriched below; roughly 5.8% of the tested compounds scored in any of these assays.
TRPV1 ag = HTS Assay for Compounds that Act as Agonists of the Vanilloid Receptor 1. actives 0.19% (n = 320,000). TRPV1-expressing cells, Fluo-8 calcium influx, agonist mode. activation, % at 8.33 µM. AID 540275, 2011. Transient receptor potential cation channel subfamily V member 1 (Homo sapiens), Q8NER1; in the data active = activation above about 80%; inconclusive = between about 30% and that limit; also: 0% is about no effect
Target sequence (Q8NER1 whole entry, looked up): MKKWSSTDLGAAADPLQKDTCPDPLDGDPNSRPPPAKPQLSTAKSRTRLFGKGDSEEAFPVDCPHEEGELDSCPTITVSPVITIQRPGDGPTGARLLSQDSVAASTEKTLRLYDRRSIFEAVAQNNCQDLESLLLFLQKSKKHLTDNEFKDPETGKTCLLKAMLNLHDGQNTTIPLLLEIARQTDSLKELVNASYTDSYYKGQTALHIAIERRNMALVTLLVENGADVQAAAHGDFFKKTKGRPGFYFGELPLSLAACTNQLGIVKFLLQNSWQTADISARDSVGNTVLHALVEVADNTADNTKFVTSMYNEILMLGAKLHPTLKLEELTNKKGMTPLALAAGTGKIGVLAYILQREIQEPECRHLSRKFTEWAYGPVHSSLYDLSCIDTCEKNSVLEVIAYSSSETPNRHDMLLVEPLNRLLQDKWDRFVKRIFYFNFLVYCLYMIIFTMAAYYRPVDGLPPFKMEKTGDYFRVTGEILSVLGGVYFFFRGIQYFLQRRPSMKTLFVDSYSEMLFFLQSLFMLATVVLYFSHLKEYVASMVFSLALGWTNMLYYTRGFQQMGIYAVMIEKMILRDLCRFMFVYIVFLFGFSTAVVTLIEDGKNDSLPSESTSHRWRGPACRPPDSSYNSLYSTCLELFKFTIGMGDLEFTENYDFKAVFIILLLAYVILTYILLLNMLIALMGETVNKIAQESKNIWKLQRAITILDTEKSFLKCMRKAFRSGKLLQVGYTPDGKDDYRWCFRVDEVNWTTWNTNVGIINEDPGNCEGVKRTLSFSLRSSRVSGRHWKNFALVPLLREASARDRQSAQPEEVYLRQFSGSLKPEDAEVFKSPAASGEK
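Cells expressing TRPV1 were dye-loaded with Fluo-8 and read kinetically: 10 s baseline, 3 min after compound (agonist portion), then 2 min after EC20 capsaicin (allosteric enhancer portion). Calcium-bound dye fluorescence at 480/520 nm.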
TRPV1 potentiator = HTS Assay for Compounds that Act as Potentiators of the Vanilloid Receptor 1. TRPV1-expressing cells, Fluo-8 calcium influx, capsaicin EC20 potentiation. potentiation, % at 8.33 µM. actives 0.02% (n = 320,000). Transient receptor potential cation channel subfamily V member 1 (Homo sapiens), Q8NER1. AID 540277, 2011; in the data active = potentiation above about 80%; inconclusive = between about 30% and that limit; also: 0% is about no effect
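Cells expressing TRPV1 were dye-loaded with Fluo-8 and read kinetically: 10 s baseline, 3 min after compound (agonist portion), then 2 min after EC20 capsaicin (allosteric enhancer portion). Calcium-bound dye fluorescence at 480/520 nm.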
uPA surface inh = qHTS for Inhibitors of Cell Surface uPA Generation | cell surface uPA generation assay, qHTS | Potency, µM (titrated, usually from 38.3 µM), for the others: top-dose activity change, negative = inhibition, usual class: inhibitors | actives 0.31% (n = 330,000) | AID 540303, 2011; active = well fitted inhibition curve with a large enough effect; inconclusive = small, poorly fitted or top-dose-only effect; inactive = no such curve, though single readings can be large or run the other way; tested in mouse RAW 264.7 cells; also: potency is read from the fitted curve at half-maximal effect; % is scaled to controls: 0 for no effect and ±100 for the full control effect; nearly all actives have a fitted effect of over 55% in size
VP16 counter = VP16 counterscreen qHTS for inhibitors of ROR gamma transcriptional activity; Potency, µM (highest dose often 53.6 µM), for the others: at the highest dose activity, negative = inhibition, hits mostly inhibitors; actives 3.5% (n = 310,000); AID 2546, 2010; Drosophila S2 Gal4-VP16 UAS-luciferase, luminescence, 20 h;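 also: Gal4-VP16 expression switched on by copper sulfate through the metallothionein promoter; potency is read from the fitted curve at half-maximal effect; % is scaled to controls: 0 for no effect and ±100 for the full control effect; nearly all actives have a fitted effect of over 50% in size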
RORgamma inh = qHTS for inhibitors of ROR gamma transcriptional activity | Nuclear receptor ROR-gamma (Mus musculus), P51450 | Potency, µM (titrated, usually from 53.6 µM), for the others: at the top dose activity change, negative = inhibition, hits mostly inhibitors | actives 5.4% (n = 310,000) | AID 2551, 2010 | Drosophila S2 Gal4-RORgamma UAS-luciferase reporter, 20 h; also: potency is read from the fitted curve at half-maximal effect; % is scaled to controls: 0 for no effect and ±100 for the full control effect; nearly all actives have a fitted effect of over 60% in size
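Luciferase reporter read in Schneider cells carrying Gal4-RORγ (mouse) and UAS-Photinus luciferase; cells given compound 1 h before 700 uM copper sulfate induction, then incubated 20 h at ambient temperature.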
An asterisk follows results filed as active; ? = inconclusive; . = no result given; [ ] = dose if it differs, or a comment. Unless noted, calls follow the shape of the dose curve; as a rule, active = well fitted curve in the direction sought with a large enough effect; inconclusive = small, poorly fitted or top-dose-only effect, or another doubt; inactive = no such curve, though single readings can be large; an effect the other way counts as inactive or inconclusive.

SMILES	TRPV1 ag	TRPV1 potentiator	uPA surface inh	VP16 counter	RORgamma inh
COc1ccc2nc(N3C(=O)/C(=C/c4ccccc4)NC3=S)sc2c1	0	7	1%	1.4µM*	1.4µM*
CC(C)[C@@H](OCc1ccccc1)[C@H](C)/C=N\OC[C@@H](O)[C@@H]1O[C@@H]2OC(C)(C)O[C@@H]2[C@H]1O	.	.	.	-6%[10 µM]	-2%[10 µM]
CC1=CC2=NC(=O)/C(=C/c3cccn3Cc3ccccc3)C(=N)N2O1	?	12	0%	?	13µM*
CCCn1c(C)nc2c(NCCN3CCOCC3)nc(C)nc21	.	.	.	1%	8%
COc1ccc(OC)c(C2C(C(=O)Nc3cccnc3)=C(C)NC3=C2C(=O)CCC3)c1 (stereo unspecified)	-2	-21	1%	5%	?
C/C(=N\Nc1ncnc2sc(C)c(C)c12)c1ccccn1	88*	7	5%	0.79µM*	0.4µM*
CCC(=O)NC(=S)Nc1ccccc1C(=O)OC	2	-6	2%	?	13µM*
Cc1ccc(NC(=S)NC(=O)C2CCC2)cc1C	28	-11	0%	2.8µM*	2.2µM*
CC(=O)Nc1ccc(N)cc1	1	8	-7%	12%	-13%
COc1ccc2c(c1)C(c1ccccc1OC)CC(=O)O2 (stereo unspecified)	.	.	.	0%	4%
COC(=O)c1ccc2c(c1)C(=O)/C(=C/c1ccc(O)cc1)O2	21	-16	-3%	1.6µM*	0.22µM*
COc1cc2ccc(=O)oc2c(O)c1O	.	.	-16%	1%	-33%
COc1ccc(O[C@H]2C=C[C@@H](c3ccccc3)O[C@H]2COC(=O)CC/C(C)=N\OC[C@@H](C)[C@H](OCc2ccccc2)C(C)C)cc1	.	.	.	-3%[10 µM]	16%[10 µM]
Cc1ccc(S(=O)(=O)CCC(O)c2ccc(Cl)cc2)cc1 (stereo unspecified)	?	10	1%	-8%	13%
COC(=O)CC(NC(=O)c1ccc(C)cc1)c1ccccc1 (stereo unspecified)	?	-12	-6%	-30%	8.9µM*
COC(=O)C1=C(C)N(Cc2ccccc2)C(=O)/C1=C\c1ccco1	2	-8	-3%	20%	55%
CCOc1ccc(NC(=O)CCCn2c(=S)[nH]c3ccsc3c2=O)cc1	1	3	5%	?	13µM*
O=C(NC(NC(=S)N1CCOCC1)C(Cl)(Cl)Cl)c1ccc(Cl)cc1 (stereo unspecified)	83*	1	-3%	-1%	?
Cc1ccc(-c2cn3c(n2)CCCC3)cc1	?	-10	-4%	?	8.9µM*
COc1cc(/C=N/NC(=S)NCCN2CCOCC2)cc(OC)c1O	4	19	1%	?	?
O=C(CNC(=O)c1cc(Cl)cc([N+](=O)[O-])c1)OCC(=O)N1CCCCC1	1	-27	-2%	.	.
O=C(Nc1ccc(NC(=O)c2ccc(Cl)c(S(=O)(=O)N3CCOCC3)c2)cc1)c1ccccc1	-1	9	-4%	-3%	-15%
CC(=O)/C(=N\Nc1ccccc1)Sc1nnc(-c2ccccc2)n1-c1ccccc1	?	-24	-8%	?	10µM*
COc1cc(NC(=O)c2ccccc2Cl)c2ncccc2c1	1	-10	?	0%	42%
COc1ccc(CCN(C)CCCOc2ccc(S(=O)(=O)c3[nH]c4ccccc4c3C(C)C)cc2)cc1OC	.	.	.	18µM*	14µM*
SMILES	TRPV1 ag	TRPV1 potentiator	uPA surface inh	VP16 counter	RORgamma inh
O=C(Nc1ccccc1)c1ccc(NC2CCCCC2)c(S(=O)(=O)N2CCOCC2)c1	86*	15	-2%	11%	4%
CN(C(=O)c1ccccc1C(=O)OCC(=O)Nc1ccc(S(N)(=O)=O)cc1)c1ccccc1	1	21	4%	.	.
CCC(=O)NC(=S)Nc1ccc(NC(=O)c2ccc(OC)cc2)cc1	7	-6	2%	-2%	2%
Cn1c(=O)c2c(nc(NCc3ccco3)n2C/C=C/c2ccccc2)n(C)c1=O	-1	0	-14%	4.5µM*	2.2µM*
CCCCNc1nnc(Cc2ccc(Cl)cc2)c(=O)[nH]1	-4	17	14%	3%	23%
CC#CC#Cc1cccc(=O)o1	-2	-13	5µM*	-2%	-17%
CCOC(=O)c1nnn(-c2nonc2N)c1-c1ccc(F)cc1	12	-13	5%	3%	16%
O=C(NC(=S)N1CCOCC1)C12CC3CCC(CC(C3)C1)C2	7	-5	2%	6.3µM*	4.5µM*
Cc1c(C#N)c(NC(=O)CCl)n(Cc2cccs2)c1C	3	-2	5µM*	?	-13%
Cc1cc(/C=N/NC(N)=S)c(C)n1-c1ccc(Cl)cc1	6	22	-25%	1.1µM*	0.45µM*
S=C(NCCc1ccc(Cl)cc1)NC1CCCCC1	?	-5	7%	5µM*	3.5µM*
CC(Cc1ccccc1)C(=O)NCC1CC1 (stereo unspecified)	.	.	.	-1%	-24%

Screening results from PubChem BioAssay.
